# From PubChem
# Only a selection was taken, and hits are over-represented in it overall.
# Tg IFNy HTS – inhibitors of Toxoplasma gondii growth with IFN-gamma | Toxoplasma gondii growth in IFN-gamma-treated host cells; hits give low values | activity change, negative = inhibition, % (test concentration not listed) | 69,000 compounds, 3.8% hits | AID 1259416; in the data active means activity change below about -70%, passing the limit was not always enough;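 further: host cells are HeLa cells infected with Toxoplasma gondii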
# * = called active by the depositor; ! = not active in a repeat.
SMILES,Tg IFNy HTS
O=C(Cn1ncc2c(N3CCCCCC3)ncnc21)NCc1ccc2c(c1)OCO2,-97*
Cc1cn(CC(=O)N2CCC(CC(=O)O)CC2)nn1,-2
CCOC(=O)Cn1c(C)cc(=O)c2ccccc21,-9
CCCN1CCN(CCCNc2nc(-c3ccc(OC)cc3)nc3ccccc23)CC1,-53
Cc1nn(Cc2n[nH]c(=O)n2[C@H](C)c2ccc(F)cc2)c(C)c1C,-4
CCc1nccc(CN(C)CC2COc3ccccc3O2)n1 (configuration not stated),-34
CCOCCn1cnc(-c2ccccc2)c1-c1ncnn1CC,-6
Cc1ccc(OCC(=O)N2CCC3(CC2)CNS(=O)(=O)c2ccccc2OC3)cc1,2
O=C(CCCc1ccc(-c2ccccc2F)cc1)Nc1ccc(O)cc1,-80*
Cc1ccc(C2c3[nH]c4ccccc4c3CCN2C(=O)c2ccccc2Br)cc1 (configuration not stated),43
Nc1nc(NCCc2ccc(O)cc2)nc2nc(-c3ccco3)nn12,-80*
Cc1noc(C)c1CCC(=O)N1CCCC(c2[nH]ncc2C(=O)N(C)Cc2ccccc2)C1 (configuration not stated),4
O=S(=O)(c1cccc(F)c1)N1CCn2nnc(COc3cccnc3)c2C1,1
Fc1cnc(NC2COC3(CCCN(c4ncccn4)C3)C2)nc1 (configuration not stated),0
OC(CN1CCN(c2ncccn2)CC1)c1ccc(F)cc1 (configuration not stated),11
CC(=O)N1CCOC(CNC(=O)CCc2cccnc2)C1 (configuration not stated),10
O=C(Cn1c(=O)cc(-c2nc(C3CC3)no2)c2ccccc21)NCc1ccc(F)cc1,10
Cc1cccc(S(=O)(=O)N2CCc3nc(-c4ccccc4)sc3C2)c1,-9
CCC(=O)Nc1ccc(-c2ccc(OC)nc2)c(C)n1,85
CNC(=O)C[C@H]1C[C@@H]2CN(S(=O)(=O)c3ccc(C)cc3)C[C@@H]2O1,-9
COc1ccc(Nc2nc(-c3nnc(-c4ccc(C)cc4)o3)nc3ccccc23)cc1Cl,277
C=CCN(C)c1nc(-c2cccnc2)nc2c1CNC2,-4
Cn1nc(-c2ccc(-c3ccnc(SCc4ccccc4)n3)s2)cc1C(F)(F)F,-97*
Cc1ccc(NC(=O)c2ccoc2)cc1NCC#N,45
CCc1nc(OCC(=O)Nc2ccc3c(c2)OCO3)c2ccccc2n1,-2
SMILES,Tg IFNy HTS
Cc1ccc(C2(CN3CCOc4ccccc4C3)CCNCC2)nc1,-1
COc1nc(C)c(CC(=O)N(C)Cc2nc3ccc(Cl)cc3[nH]2)c(OC)n1,-22
OC(c1ccccc1)C1CCN(CCc2ccccc2)CC1 (configuration not stated),18
CN(C)[C@@H]1CCN(S(=O)(=O)C2CC2)[C@H]1Cc1cnn(C)c1,-47
C[C@H]1[C@H](C)CC[C@]2(C(=O)O)CC[C@]3(C)C(=CC[C@@H]4[C@@]5(C)CC[C@H](O)C(C)(C)[C@@H]5CC[C@]43C)[C@H]12,-79*
CC(=O)c1ccc(-c2ccc(N)c(C(=O)c3ccccc3)c2)cc1,-85*
COc1ccc([C@@H]2CC=CC[C@H](C)Oc3ccccc3C(=O)N(C)[C@@H](Cc3ccccc3)C(=O)N2)c(OC)c1 (mixture of isomers),-44
CC(C)ON([C@@H](C(=O)NO)C(C)C)S(=O)(=O)c1ccc(-c2ccccc2)cc1,-75*
O=C(Nc1ccc(Cl)cc1)Nc1ccno1,-11
Cc1cc(C)n(-c2nnc(SCC(=O)Nc3ccccc3)c3ccccc23)n1,3
O=C(NCc1cccc(Cl)c1)c1c(O)c2cccnc2n(-c2cccc(F)c2)c1=O,72
CCN(C/C=C/c1ccccc1)C(=O)[C@H](N)Cc1ccccc1,0
CCN1CCC2(CC1)OC(=O)C(C)=C2C(=O)NCCCN1CCCCC1C (configuration not stated),91
CCn1c(=O)c(-c2ccn[nH]2)cc2c(C)nc(N)nc21,-74*
CN1CCN(C2=Nc3cc(F)ccc3Cc3ccccc32)CC1,3
Cc1ccc(S(=O)(=O)N2CC(C(=O)Nc3cccc(F)c3)C3(CCOCC3)C2)cc1 (configuration not stated),-75*
COc1ccc(-c2nc3c([nH]2)c(=O)n(C)c(=O)n3C)cc1OC,20
O=C(Cn1c(=O)cc(C(=O)N2CCc3ccccc3C2)c2ccccc21)Nc1ccc2c(c1)OCCO2,-11
COCCN(Cc1ccccc1F)Cc1c(C)nc2ccc(Cl)cn12,-25
CCCN(CCC)CCNC(=O)C1=C(C)C(=O)OC12CCN(S(=O)(=O)CC)CC2,23
OC(CNC1Cc2ccccc2C1)COc1ccc(F)cc1 (configuration not stated),-40
COc1ccc(C(=O)NCCc2csc(-c3ccc(Cl)cc3)n2)cc1,-58
Cc1cccc(NC(=O)CC(=O)N(C)CCCO)c1C,4
COc1ccc(-n2c(-c3ccccc3)cnc2SCC(=O)Nc2cc(C)cc(C)c2)cc1,-98*
CO[C@H]1CN(C)C(=O)c2cc(NS(=O)(=O)c3cccc(Cl)c3)ccc2OC[C@@H](C)NC[C@H]1C,-61
SMILES,Tg IFNy HTS
COc1ccc(Cc2nc3ccccc3n2CCCOc2ccccc2OC)cc1OC,-97*
CC(C)CCN1C[C@]23CN(C(=O)c4cn(C)c5ccccc45)C[C@@H](C[C@H]2S1(=O)=O)O3,-44
O=C1c2cccc3cccc(c23)C(=O)N1Cc1ccco1,-27
O=C(Cn1ncc2c(N3CCN(c4ccccn4)CC3)ncnc21)Nc1cc(F)cc(F)c1,-64
CSc1scc(NS(=O)(=O)c2ccc(Cl)cc2)c1S(=O)(=O)C(C)C,-47
Cc1ccc(NC(=O)c2nnn(Cc3nc(-c4ccccc4C)oc3C)c2C)c(C)c1,106
CCOc1ccc(-c2cnc(-c3nccn3CC)[nH]2)cc1OCC,-81*
COc1cccc(OCCN2CCN(c3ncnc4c3CCNC4)CC2)c1,-53
N#Cc1c(N2C(=O)C3C4c5ccccc5C(c5ccccc54)C3C2=O)sc2c1CCC2 (configuration not stated),-79*
Cc1cc(-n2cnnc2C(O)c2ccccc2)n(C)n1 (configuration not stated),5
c1cncc(OC2COC3(CCN(Cc4ccoc4)CC3)C2)c1 (configuration not stated),-1
CN(Cc1ccc2cccc(O)c2n1)Cc1nnc(-c2ccccc2)o1,-7
CC(=O)c1c(C)nc(-c2ccc(C(F)(F)F)cc2)nc1SCc1ccccc1,-78*
Cc1ccc(S(=O)(=O)N(C)CC(=O)NCc2nc(-c3ccc(Cl)cc3)no2)cc1,38
COc1ccc(CN(C)C[C@@H]2OCCCC[C@@H](C)Oc3ccc(NC(=O)C4CCCCC4)cc3C(=O)N([C@H](C)CO)C[C@@H]2C)cc1,161
O=C(Nc1ccc(F)c(Cl)c1)N1CCCCC1CCN1CCOCC1 (configuration not stated),-2
CC1c2cccn2CCN1Cc1ccc(Sc2nncn2C)o1 (configuration not stated),3
O=C(NC(=O)c1csnn1)Nc1cc(C(F)(F)F)cc(C(F)(F)F)c1,-101*
O=C(COC(=O)c1ccc(Cl)nc1)NC1CCCCC1,1
CC(C)(NC(=O)CCn1ccc(=O)[nH]c1=O)c1cccc2ccccc12,-1
COc1cc(NC(=O)N2CCc3nc(-c4ccc(C)cc4)sc3C2)cc(OC)c1,31
COc1cc(F)ccc1-c1ccc(Cn2ccnc2)cn1,2
CC(=O)Nc1cccc(-c2ccnc(N)c2)c1,-46
